The nature of test [1]: stimulators of insulin release from INS-1E, primary screen, cell-based, 5 mM glucose, NPC library (AID 1117329;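 active means compound raises insulin release from rat beta cells at 5 mM glucose, no numeric limit stated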). Particulars: rat INS-1E insulin secretion, at 10 µM, stronger effect = higher value.
Test [2] is described as follows: growth inhibition of GSK3B-pretreated HCT116 cells – cell-based, CellTiter-Glo, 0.2 to 20 µM (AID 1117336;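 active means compounds lowering colon cancer cell viability after pretreatment blocking the GSK3B kinase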). The settings on record: HCT116 viability after GSK3B inhibitor, at 20 µM, stronger effect = higher value.
Test [3] is described as follows: inhibition of endothelial tube formation, primary screen, imaging, VEGF stimulated, CD31 staining, tube area, NPC library (AID 1117340;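 active means compound that reduces growth-factor-driven endothelial tube area in a mixed cell culture, no cutoff stated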). The settings on record: VEGF-stimulated ADSC/ECFC co-culture, at 10 µM, stronger effect = higher value.
Test [4] in a line: glucagon-like peptide 1 release enhancers, primary assay, NCI-H716 cell line, NPC library (AID 1117341;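 active means compound raises GLP1 secretion from the human gut endocrine cells, with no numeric limit stated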). The settings on record: NCI-H716 cells, at 10 µM, stronger effect = higher value.
The nature of test [5]: HCT116 colon cancer cell growth inhibition, primary screen, CellTiter-Glo luminescence, NPC library (AID 1117342;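 active means compounds that lower survival of HCT116 colon cancer cells in the luminescence readout, no numeric limit stated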). Particulars: at 20 µM (top of the series).
Test [6] in a line: CellTiter-Glo luminescent readout of SW480 viability loss, NPC library primary (AID 1117343;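 active means compounds that lower viability of the colon cancer cells in the luminescence readout, with no numeric limit stated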). Particulars: CellTiter-Glo luminescence; at 20 µM (top of the series).
Test [7] is described as follows: decreased DLD-1 cellular survival, CellTiter-Glo luminescent readout, NPC compound collection, primary HTS (AID 1117346;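 active means compounds that lower survival of DLD-1 colon cancer cells in the luminescence readout, no cutoff given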). The settings on record: DLD-1 viability, CellTiter-Glo luminescence; at 20 µM (top of the series).
The nature of test [8]: modulation of C. elegans fzo-1 (AID 1259413).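 Further: fzo-1 mutant C. elegans worms in liquid wells.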 Particulars: C. elegans fzo-1 modulator screen, mean read-out; stronger effect = higher value.
For test [9], the system named is Aerobactin synthetase IucA (Klebsiella pneumoniae). Put plainly: IucA aerobactin synthetase inhibitors, biochemical, Tocris library, absorbance (AID 1345561).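 Further: 100% = enzyme without compound and 0% = no enzyme.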 Particulars: purified IucA enzyme assay, absorbance (OD) read-out; stronger effect = lower value;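 tested at 8 µM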.
The nature of test [10]: differential killing of epithelial or mesenchymal cells, primary screen, imaging, PC-3E GFP, TEM4-18 mCherry, co-culture (AID 1345086;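 active means compounds killing one labelled cell type while sparing the other, by normalised counts and ratio limits, not self-fluorescent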;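 on all read-outs here: cells exposed to compound for 72 h before imaging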;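 on red/green cell ratio (normalised): normalised mesenchymal count divided by normalised epithelial count so high means epithelial killing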). The settings on record: imaging cell counts, at 1 µM; for red/green cell ratio (normalised): actives lie on both sides, counts scaled to control wells, 1 = unselective.
Test [11] can be described thus: growth inhibition of DIPG glioma cells, dose response, cell-based, SU-DIPG-XVII, MIPE5.0, CellTiter-Glo, qHTS (AID 1347060; cut-off not given, nearly all actives have AC50 up to about 26 µM;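 on AC50: cells exposed to compound for 48 hours before viability readout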). The settings on record: SU-DIPG-XVII viability, CellTiter-Glo ATP luminescence.
Test [12] can be described thus: growth inhibition of DIPG glioma cells, dose response, cell-based, JHH-DIPG-1, MIPE4.0, CellTiter-Glo, qHTS (AID 1347062; cut-off not given, nearly all actives have AC50 up to about 27 µM;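 on AC50: cells exposed to compound for two days before readout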). The settings on record: JHH-DIPG-1 viability, CellTiter-Glo ATP luminescence.
Test [13] in a line: growth inhibition of DIPG glioma cells, dose response, cell-based, SU-DIPG-IV, MIPE4.0, CellTiter-Glo, qHTS (AID 1347063; cut-off not given, nearly all actives have AC50 up to about 30 µM;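 further: compound exposure lasted 48 hours before the viability readout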). The settings on record: SU-DIPG-IV viability, CellTiter-Glo ATP luminescence.
Test [14] in a line: growth inhibition of DIPG glioma cells, dose response, cell-based, SU-DIPG-XIII, MIPE5.0, CellTiter-Glo, qHTS (AID 1347064; cut-off not given, nearly all actives have AC50 up to about 23 µM;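 on AC50: cells exposed to compound for 48 hours before the viability read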). Particulars: SU-DIPG-XIII viability, CellTiter-Glo ATP luminescence.
The nature of test [15]: growth inhibition of DIPG glioma cells, dose response, cell-based, SU-DIPG-XIII, MIPE4.0, CellTiter-Glo, qHTS (AID 1347061; cut-off not given, nearly all actives have AC50 up to about 37 µM;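 further: cells exposed to compound for 48 hours before readout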). Particulars: SU-DIPG-XIII viability, CellTiter-Glo ATP luminescence.
The mark [16] stands for this setting: measured here: epithelial PC-3E GFP cell survival.
Where [17] appears, read: measured here: mesenchymal TEM4-18 mCherry cell survival.

Where “and” joins values, the source holds several entries; their conditions need not be identical. Identical values can stand only once. Results filed as inconclusive are left out. Calls of active or inactive are those of the source. Unless noted, how the calls were made is not given here.

`CC(Cc1ccccc1)(NC(=O)CN)c1ccccc1` (stereo unspecified): the insulin secretion stimulation in test [1] was 2.2% (inactive). In addition, the viability decrease in test [2] is -5.9% (inactive). Besides, the tube area decrease in test [3] is -10.6% (inactive). Besides, the GLP1 secretion stimulation in test [4] was 0.5% (inactive). Further, the inhibition of viability in test [5] was 13.7% (inactive). Further, the viability decrease (inhibition) in [6] was 17.1% (inactive); in test [7] it was 19.6% (inactive). For the same molecule, in test [8], the mean signal is 268 (inactive). In addition, the remaining activity in test [9] was 116% (inactive).

For the molecule `C[C@@H]1CN(c2c(F)c(F)c3c(=O)c(C(=O)O)cn(C4CC4)c3c2F)C[C@H](C)N1`, the insulin secretion stimulation in test [1] is -0.9% (inactive). Further, in test [2], the viability decrease was -4.4% (inactive). Moreover, the tube area decrease in test [3] is -17.5% (inactive). Moreover, the GLP1 secretion stimulation in test [4] was -0.3% (inactive). In addition, the inhibition of viability in test [5] was 4.9% (inactive). The viability decrease (inhibition) in test [6] was 24.4% (inactive); in test [7], -6.7% (inactive). For the same molecule, the red/green cell ratio (normalised) in test [10] is 1.1 (inactive) and 1 (inactive). Also, the normalised cell number in test [10] (setting [16]) was 1.07 and 1.13; in test [10] (setting [17]), 1.18 and 1.13.

Take `COc1cc(-c2ccc(=O)[nH]n2)ccc1OC(F)F`: the insulin secretion stimulation in test [1] is 0.6% (inactive). Also, in [2], the viability decrease was -6.05% (inactive). Moreover, the tube area decrease in [3] is 99.9% (active). In addition, the GLP1 secretion stimulation in [4] is 11.6% (inactive). Besides, the inhibition of viability in test [5] is -6.7% (inactive). Also, the viability decrease (inhibition) was 11.4% (inactive) in test [6] and 4.45% (inactive) in test [7]. Also, in [8], the mean signal is 244 (inactive). Besides, the remaining activity in [9] was 112% (inactive).

`COc1cccc2c1C(=O)c1c(O)c3c(c(O)c1C2=O)C[C@@](O)(C(=O)CO)C[C@@H]3O[C@H]1C[C@H](N)[C@H](O)[C@H](C)O1`: the insulin secretion stimulation in [1] is 4% (inactive). In addition, in [2], the viability decrease is -114% (inactive). Besides, the tube area decrease in [3] is 22.7% (active). For the same molecule, in [4], the GLP1 secretion stimulation was 3% (inactive). Besides, the inhibition of viability in [5] is 40.6% (inactive). The figures for the viability decrease (inhibition) in [6] and in test [7] were 99.3% (active) and 82.4% (active), respectively. Also, the mean signal in [8] is 234 (inactive). Further, in test [9], the remaining activity is 110% (inactive). Further, the AC50 in test [11] was 235 nM (active); in [12], 0.332 µM (active); in test [13], 0.418 µM (active); in [14], 934 nM (active).

As for `CC(C)c1ccc2oc3nc(N)c(C(=O)O)cc3c(=O)c2c1`, the insulin secretion stimulation in [1] is 3.2% (inactive). Also, the viability decrease in [2] was 8.7% (inactive). The tube area decrease in [3] is 0% (inactive). The GLP1 secretion stimulation in test [4] is 0.3% (inactive). Also, in [5], the inhibition of viability is -17% (inactive). The results for the viability decrease (inhibition) in test [6] and in test [7] were 17.9% (inactive) and -27.9% (inactive), respectively. For the same molecule, the mean signal in test [8] is 242 (inactive). Further, the outcome in test [15], in test [12] and in test [14] was inactive.

For the molecule `Cc1c(O)cccc1C(=O)N[C@@H](CSc1ccccc1)[C@H](O)CN1C[C@H]2CCCC[C@H]2C[C@H]1C(=O)NC(C)(C)C`, in test [1], the insulin secretion stimulation was 2.3% (inactive). Moreover, in test [2], the viability decrease is 117% (active). Further, the tube area decrease in test [3] was 67.1% (active). The GLP1 secretion stimulation in test [4] is 7.9% (inactive). Besides, the inhibition of viability in test [5] was 124% (active). For the same molecule, the values for the viability decrease (inhibition) in test [6] and in [7] were 158% (active) and 100% (active), respectively. For the same molecule, in test [8], the mean signal was 243 (inactive). The AC50 in [12] and in test [13] was 20.9 µM (active) in each case.

Turning to `CN(CCOc1ccc(NS(C)(=O)=O)cc1)CCc1ccc(NS(C)(=O)=O)cc1`, the insulin secretion stimulation in test [1] is 1.25% (inactive). Besides, the viability decrease in [2] is 12.3% (inactive). In addition, in test [3], the tube area decrease was 3.3% (active). For the same molecule, the GLP1 secretion stimulation in test [4] is 0.3% (inactive). The inhibition of viability in test [5] is 11.9% (inactive). Also, the values for the viability decrease (inhibition) in [6] and in [7] were 13% (inactive) and -6.9% (inactive), respectively. Besides, the mean signal in test [8] was 278 (inactive). In addition, the molecule was classed as inactive in [11], in test [15], in test [12] and in test [13].

As for `O=c1[nH]cnc2c1ncn2[C@H]1CC[C@@H](CO)O1`, in [1], the insulin secretion stimulation is 3.9% (inactive). Moreover, the viability decrease in [2] is -9% (inactive). Moreover, the tube area decrease in [3] was -4.4% (inactive). Also, the GLP1 secretion stimulation in test [4] was 3.6% (inactive). In addition, the inhibition of viability in [5] is -3.4% (inactive). In addition, the viability decrease (inhibition) in test [6] is -7.8% (inactive); in test [7], -6.1% (inactive). In [8], the mean signal was 237 (inactive). Further, the outcome in [15] was inactive.

As to `CN(CCCN1c2ccccc2CCc2ccccc21)CC(=O)c1ccc(Cl)cc1`, the insulin secretion stimulation in test [1] was 10.9% (inactive). Besides, the viability decrease in test [2] was 6.7% (inactive). Further, the tube area decrease in test [3] is 29.2% (inactive). In addition, the GLP1 secretion stimulation in [4] is 4.6% (inactive). In addition, the inhibition of viability in [5] was 33.2% (inactive). For the same molecule, the viability decrease (inhibition) was 84.8% (active) in test [6] and 39% (inactive) in test [7]. Further, in test [8], the mean signal is 194 (inactive). The remaining activity in test [9] was 113% (inactive).

Turning to `CCN(CC)CC1CCCCN1CC(=O)N1c2ccccc2C(=O)Nc2cccnc21` (stereo unspecified), the insulin secretion stimulation in test [1] was 4% (inactive). The viability decrease in test [2] is -12.6% (inactive). Besides, in [3], the tube area decrease was -28.2% (inactive). In addition, the GLP1 secretion stimulation in [4] is 7.7% (inactive). Besides, the inhibition of viability in [5] is 1.17% (inactive). For the same molecule, the viability decrease (inhibition) in test [6] was -3.8% (inactive); in [7], 6.8% (inactive). In addition, the mean signal in test [8] is 227 (inactive). For the same molecule, the remaining activity in [9] was 116% (inactive).

Regarding `NC1CCN(c2cccc(Cl)n2)CC1`, the insulin secretion stimulation in [1] was -0.7% (inactive). Also, the viability decrease in test [2] is -6.2% (inactive). In test [3], the tube area decrease is 3.8% (inactive). Besides, in [4], the GLP1 secretion stimulation is 3.8% (inactive). Further, the inhibition of viability in test [5] is 14.7% (inactive). Also, the figures for the viability decrease (inhibition) in test [6] and in test [7] were 28.7% (inactive) and -9.7% (inactive), respectively. Moreover, in test [8], the mean signal is 216 (inactive). In addition, in [9], the remaining activity was 113% (inactive).

Regarding `CCCCCCCCCCCCCCCCC(C(=O)O)C(O)(CC(=O)O)C(=O)O` (stereo unspecified), the insulin secretion stimulation in [1] was 3.2% (inactive). For the same molecule, the viability decrease in test [2] was 99.8% (active). In addition, the tube area decrease in test [3] was -7.3% (inactive). The GLP1 secretion stimulation in [4] is -2.9% (inactive). Also, the inhibition of viability in test [5] is 99.3% (active). Moreover, the viability decrease (inhibition) was 103% (active) in [6] and 102% (active) in test [7]. The red/green cell ratio (normalised) in [10] was 1.03 (inactive). Further, the normalised cell number in test [10] (setting [16]) amounted to 1; in test [10] (setting [17]), 1.03.

As for `Cc1nc2ccc(CN(C)c3ccc(C(=O)N[C@@H](CCC(=O)O)C(=O)O)s3)cc2c(=O)[nH]1`, the insulin secretion stimulation in test [1] was -5.7% (inactive). Besides, in test [2], the viability decrease was 83.7% (active). The tube area decrease in test [3] is 62.5% (active). Besides, the GLP1 secretion stimulation in test [4] is 1% (inactive). The inhibition of viability in [5] was 78.2% (active). Moreover, the viability decrease (inhibition) in test [6] is 117% (active); in test [7] it was 56.2% (active). In [8], the mean signal is 269 (inactive). Besides, the call in test [11], in [12] and in test [14] was inactive.

Source of the values: PubChem BioAssay.
